The text below walks through data of PubChem BioAssay AID488969 (Vanderbilt High Throughput Screening Facility, 2010).

Each structure is given as a SMILES string. In all, about 110,000 compounds were measured (“z-score”: median about -0.1, highest 2% from about 2 on). The sample holds the highest values, similar compounds and a random draw of the others, so the mix is not that of the screen. Calls of active or inactive are those of the source.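 Rule for the calls: active = z-score in the third read window above 3 or below -3; inactive = the rest.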

The target in the assay is Metabotropic glutamate receptor 8 (Rattus norvegicus) (UniProt P70579). Briefly: rat mGluR8 modulators via GIRK flux, primary screen, cell-based, thallium flux, HTS (AID 488969). Particulars: HEK293 rat mGluR8, GIRK (G protein-gated inwardly rectifying potassium channel) thallium flux, FluoZin2; at 10 µM; stronger effect = higher value; submaximal glutamate (EC20) added with thallium.
Metabotropic glutamate receptor 8 (Rattus norvegicus), sequence (P70579 whole entry, looked up): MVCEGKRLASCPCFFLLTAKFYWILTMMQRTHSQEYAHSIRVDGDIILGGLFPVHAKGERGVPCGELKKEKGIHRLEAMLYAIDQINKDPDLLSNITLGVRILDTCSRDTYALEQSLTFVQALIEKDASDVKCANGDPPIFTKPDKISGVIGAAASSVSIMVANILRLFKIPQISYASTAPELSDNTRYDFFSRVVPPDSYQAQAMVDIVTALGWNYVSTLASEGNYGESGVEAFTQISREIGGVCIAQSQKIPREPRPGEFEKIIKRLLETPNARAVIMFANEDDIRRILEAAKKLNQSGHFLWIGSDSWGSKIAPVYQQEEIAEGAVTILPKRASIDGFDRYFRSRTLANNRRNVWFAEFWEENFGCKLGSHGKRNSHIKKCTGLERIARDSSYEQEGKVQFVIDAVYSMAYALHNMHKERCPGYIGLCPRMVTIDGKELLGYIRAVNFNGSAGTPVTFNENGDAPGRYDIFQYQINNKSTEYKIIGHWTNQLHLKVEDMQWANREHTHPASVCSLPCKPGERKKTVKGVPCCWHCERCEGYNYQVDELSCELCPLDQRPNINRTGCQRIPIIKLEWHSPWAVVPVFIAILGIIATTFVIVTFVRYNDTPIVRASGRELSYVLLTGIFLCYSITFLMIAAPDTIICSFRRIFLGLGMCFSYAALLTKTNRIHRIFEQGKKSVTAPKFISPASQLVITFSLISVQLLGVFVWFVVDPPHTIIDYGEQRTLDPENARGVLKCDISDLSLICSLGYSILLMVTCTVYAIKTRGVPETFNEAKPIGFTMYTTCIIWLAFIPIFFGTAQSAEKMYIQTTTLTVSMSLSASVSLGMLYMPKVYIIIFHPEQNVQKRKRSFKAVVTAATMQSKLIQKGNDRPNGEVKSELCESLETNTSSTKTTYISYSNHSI
`CCOC(=O)C(Oc1ccc2c(-c3ccccc3)cc(=O)oc2c1C)c1ccccc1` (stereo unspecified) displayed a z-score of -0.0738.

`CCCCOc1ccc(C(=O)N2CCC(C)CC2)cc1`: the z-score was -0.401. On to `Cc1ccccc1NC(=O)COC(=O)CNC(=O)c1sc2ccccc2c1Cl`, for which the z-score is -1.08. Under `C/C(=N\NC(=O)c1cc(Cl)ccc1O)c1ccc(Br)s1` stands 6.48 (active); under `COc1cc(OC)cc(-n2nnnc2SCC(=O)N2CCCC2)c1`, 0.154; under `COc1ccc(/C=N\NC(=S)SCN2C(=O)C3CCC(C)(C2=O)C3(C)C)cc1` (stereo unspecified), 9.12 (active). For `COc1ccc(/C=C2\CCOC2=O)cc1` the value was 0.296. For `CCCN(CC(=O)Nc1cc(Cl)cc(Cl)c1)CC(=O)Nc1ccc(F)c(F)c1F`, the z-score is -0.209. As to `Cc1[nH]n(-c2ccccc2)c(=O)c1N=Nc1cccc(S(=O)(=O)N2CCOCC2)c1`, the z-score is 0.327. Under `Cn1c(SCCOc2ccccc2Cl)nnc1-c1cccs1` stands -0.314; under `CC1=NN(C(=O)c2ccc(C)cc2)C(O)(C(F)(F)OC(F)(F)F)C1` (stereo unspecified), -0.0203; under `CC(C)C(C)(C#N)NC(=O)CSc1ncnc2sc(-c3ccccc3)cc12` (stereo unspecified), 4.81 (active). As to `CC(C)NC(=O)c1nc2ccccc2s1`, the z-score is 3.05 (active). With `O=C(Oc1ccnc2cc(Cl)ccc12)N1CCOCC1`, the z-score is -0.719. In turn, `O=C(CSc1nc2ccccc2[nH]1)N=Nc1c(O)[nH]c2ccccc12` had a z-score of -0.572.

Molecule `CCc1nnc(NS(=O)(=O)c2ccc(NC(=S)NC(=O)c3ccc(Br)cc3)cc2)s1` came in with a z-score of -1.21. For `COC(=O)[C@H](C)NC(=O)Nc1cc(OC)ccc1OC` the value was -0.238; for `CCOC(=O)c1c(NC2=NS(=O)(=O)c3ccccc32)sc2c1CCC(C)C2` (stereo unspecified), 0.00913; for `Cc1ccc(S(=O)(=O)N2C(=O)C(c3ccccc3)SC2=Nc2ccccc2)cc1` (stereo unspecified), 0.00767.

In the case of `O=C(CCCOc1ccccc1)Nc1nccs1`, the z-score was found to be -1.29. As for `O=C(COC(=O)CN1C(=O)c2ccccc2C1=O)Nc1ncc(Cl)cc1Cl`, the z-score was 0.719. For `CN1CCC(=NNC(=O)C(=O)NC2CCCCC2)CC1` the value was 2.04; for `CC1CCc2nn(CC(=O)NCCN3CCCCC3C)cc2C1` (stereo unspecified), 0.216. Molecule `CCCCCCCn1ccc(=N)cc1` yielded a z-score of -0.268. On to `COc1cc2c(cc1OC)CN(C(=O)C(C)(C)C)CC2`, for which the z-score was -0.104.

In the case of `COc1nc(N/N=C/c2ccc(-c3ccccc3[N+](=O)[O-])o2)nc(N2CCOCC2)n1`, the z-score turned out to be -0.309. For `O=C(O)c1ccccc1C(=O)Nc1n[nH]c(=S)s1` the value was -0.153; for `CCN(c1ccccc1)S(=O)(=O)c1ccc(NC(=S)NC(=O)c2cccs2)cc1`, 2.75; for `CCC(C)NC(=O)c1ccccc1NC(=O)Nc1ccccc1` (stereo unspecified), 6.32 (active). `CC(=O)Nc1ccc(NC(=O)CSc2ccc(C)cc2)cc1` returned a z-score of 0.00682. `O=C(Nc1nnc(-c2ccccc2)o1)C1CCCCC1` showed a z-score of 0.0922. `S=C(c1ccccc1)N1CCCc2ccccc21` showed a z-score of -0.863. Turning to `COC(=O)c1ccccc1NC(=S)NC(=O)C1CC1`, the z-score amounted to -0.189. Under `Cc1ccsc1/C=C1/SC(N2CC(C)OC(C)C2)=NC1=O` (stereo unspecified) stands -0.238; under `Cc1ccc(NC(=O)c2ccc3nc[nH]c3c2)cc1C`, 0.551.

`Cn1cc(CCC(=O)NCc2ccc3c(c2)OCO3)c2ccccc21`: the z-score is 3.75 (active).
